Source: PubChem (National Center for Advancing Translational Sciences (NCATS))
SW480 rerep – inducers of DNA re-replication in SW480 colon cancer cells. SW480 DNA re-replication, Hoechst DNA content imaging, 48 h. Potency, µM (highest dose often 46.1 µM), for the others: top-dose re-replication activation, hits mostly activators. 340,000 compounds, 1.8% hits. AID 624297; note: potency is the fitted concentration of half-maximal effect; % of control where 0% means no effect; nearly all actives have a fitted effect of over 55% in size
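Readout is total intensity of Hoechst-stained nuclei, excited at 405 nm and collected at 500-530 nm. Compound treatment lasted 48 hr at 37 C in 5% CO2 before staining.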
Giardia killer – Giardia lamblia killing | Giardia lamblia trophozoite viability | activity change, % at 7.66 µM, hits read low | 340,000 compounds, 0.15% hits | AID 540267; in the data active = activity change below about -80%; inconclusive = between about -30% and that limit;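 note: parasites exposed to compound for two days anaerobically before the ATP read; % is set by controls: 0 for no effect and ±100 for the full control effect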
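Luminescence from cellular ATP indicates surviving trophozoites (100 cells/well) following 48 hrs anaerobic compound treatment at 37 deg C; signal develops 15-30 min at room temperature.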
KB-3-1 cytotox – KB-3-1 parental cell cytotoxicity; KB-3-1 viability, CellTiter-Glo ATP luminescence, 72 h; Potency, µM (highest dose often 46.1 µM), actives largely listed as cytotoxic; 400,000 compounds, 1.4% hits; note: potency is the fitted concentration of half-maximal effect; % is set by controls: 0 for no effect and ±100 for the full control effect; nearly all actives have a fitted effect of over 60% in size
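Cytotoxicity in the drug-sensitive parental line KB-3-1 was scored as loss of CellTiter-Glo luminescence following 72 h incubation with compound. Values come from curve fitting of normalized concentration-response data.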
MCF10A rereplic – inducers of DNA re-replication in MCF 10A breast cells; MCF 10A DNA re-replication, Hoechst nuclear intensity, 48 h; Potency, µM (top dose mostly 46.1 µM), for inactives: at the highest dose activity, positive = re-replication, usual class: activators; 350,000 compounds, 2.9% hits; note: potency is the fitted concentration of half-maximal effect; % of control where 0% means no effect; nearly all actives have a fitted effect of over 50% in size
KB-V1 MDR tox – KB-V1 MDR subline cytotoxicity; KB-V1 MDR cells viability, CellTiter-Glo, 72 h; Potency, µM (series often up to 46.1 µM), actives largely listed as cytotoxic; 400,000 compounds, 3.4% hits; note: potency is the fitted concentration of half-maximal effect; % is set by controls: 0 for no effect and ±100 for the full control effect; nearly all actives have a fitted effect of over 60% in size
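Cells of the MDR subline KB-V1 are plated, dosed with compound at multiple concentrations, and incubated 72 h at 37 degrees C; CellTiter-Glo is then added and luminescence read after 10 min.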
ASM inhibitor – human S-ASM enzyme inhibition; Potency, µM (titrated, usually from 57.5 µM), for the others: at the highest dose activity change, negative = inhibition, actives largely listed as inhibitors; 340,000 compounds, 0.006% hits; P17405; placental ASM, HMU-PC fluorogenic substrate, 60 min; note: potency is the fitted concentration of half-maximal effect
Target sequence (P17405 47-631 limits assumed): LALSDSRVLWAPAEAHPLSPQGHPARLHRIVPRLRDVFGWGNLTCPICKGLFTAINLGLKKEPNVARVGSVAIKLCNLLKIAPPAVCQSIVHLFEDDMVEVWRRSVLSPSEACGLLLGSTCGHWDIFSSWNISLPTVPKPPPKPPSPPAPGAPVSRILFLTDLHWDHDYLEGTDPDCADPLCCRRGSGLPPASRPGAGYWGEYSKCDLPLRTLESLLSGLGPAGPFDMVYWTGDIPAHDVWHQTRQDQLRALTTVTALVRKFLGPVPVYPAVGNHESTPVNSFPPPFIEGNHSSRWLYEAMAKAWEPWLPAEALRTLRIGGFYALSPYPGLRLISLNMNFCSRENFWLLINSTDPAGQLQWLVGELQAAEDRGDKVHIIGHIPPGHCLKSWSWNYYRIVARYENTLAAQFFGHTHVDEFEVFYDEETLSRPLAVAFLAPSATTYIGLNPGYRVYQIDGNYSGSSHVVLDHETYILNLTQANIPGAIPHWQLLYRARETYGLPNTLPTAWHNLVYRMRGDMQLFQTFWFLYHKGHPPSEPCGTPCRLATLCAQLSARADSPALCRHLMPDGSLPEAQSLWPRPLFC
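Human placenta-derived ASM preincubated with compound 10 min at room temperature, then reacted with 9 uM (final) fluorogenic HMU-PC substrate for 60 min at 37 C. Stop solution raises pH to 10; fluorescence read at Ex 386/Em 447 nm.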
Starred values were filed as active, the others as inactive; i = inactive; ? = inconclusive; · = no result given. Most compounds without a hit are left out; they make up all but 6.9% or so of the library. Unless noted, calls come from the whole dose curve; as a rule, active = well fitted curve in the direction sought with a large enough effect; inconclusive = small, poorly fitted or top-dose-only effect, or another doubt; inactive = no such curve, though single readings can be large; an effect the other way counts as inactive or inconclusive.

SMILES | SW480 rerep | Giardia killer | KB-3-1 cytotox | MCF10A rereplic | KB-V1 MDR tox | ASM inhibitor
CCOC(=O)N1CCN(Cc2nc(-c3ccc(Cl)cc3)no2)CC1 | -3% | 0 | i | 2% | i | 2%
O=C(COC(=O)c1cc([N+](=O)[O-])ccc1N1CCOCC1)Nc1ccc(Cl)cc1 | 1% | -23 | i | 13% | ? | ·
C=CCN1C(=O)NC(c2ccccc2)(C(F)(F)F)S/C1=C(\C#N)c1nnc(N2CCOCC2)n1-c1ccccc1 (centres undefined) | -15% | -5 | i | 21µM* | ? | -2%
CCCCOc1ccc(CSC2=NCCN2)cc1[N+](=O)[O-] | ? | ? | ? | 21µM* | ? | -3%
COc1ccc(S[C@@H](CCN2CC[C@H](C)CCC2=O)c2ccccc2)cc1 | -2% | 10 | i | 18µM* | ? | -10%
COc1ccc(-c2c(C)[nH]n3c(=O)c(Cc4ccccc4)c(C)nc23)cc1 | ? | 2 | ? | 22% | 16µM* | 3%
COc1cc2ccccc2cc1C(=O)Nc1ccc(C)cc1 | ? | 29 | ? | ? | ? | -8%
COC(=O)c1sc(S(=O)(=O)N2CCN(c3ccccc3)CC2)c(C(=O)OC)c1C | -5% | 14 | i | 12% | 8.2µM* | -11%
CC(/C=N/NC(=O)c1n[nH]c2c1CCC2)=C\c1ccccc1 | 0.73µM* | -5 | 0.33µM* | 0.26µM* | 0.21µM* | -3%
N#CCC(=O)Nc1ccc(C(=O)NNC(=S)NC2CCCCC2)cc1 | 11% | 1 | i | 1% | i | 6%
Cc1cccc(C)c1OCC(O)CNS(=O)(=O)c1ccccc1C(=O)N1CCCCC1 (centres undefined) | 0% | -6 | i | 10% | 4.6µM* | -3%
Cc1ccc(-n2ncc3c(N4CCN(Cc5ccccc5)CC4)ncnc32)cc1C | · | · | i | · | ? | ·
Cc1ccc(NC(=O)c2ccco2)c(NC(=O)c2ccccc2)c1 | -1% | 0 | i | -1% | i | -1%
c1ccc(Cn2nnnc2C(c2ccccc2)N2CCN(Cc3ccncc3)CC2)cc1 (centres undefined) | · | 6 | i | · | i | ·
O=C(c1ccc(Br)cc1)c1cc([N+](=O)[O-])ccc1N1CCOCC1 | 0.58µM* | -1 | i | ? | 4.6µM* | -12%
CCc1ccc(NC(=O)CN2C(=O)C(=O)c3ccccc32)cc1 | · | · | i | · | i | ·
Cc1ccccc1Nc1cc(C(=O)NCCCN2CCN(c3cccc(Cl)c3)CC2)c2ccccc2n1 | · | · | i | · | ? | ·
Cn1nc(-c2ccccc2F)c2cc(C(=O)NCCc3ccc(Cl)cc3)sc21 | · | · | i | · | ? | ·
COc1ccc(-c2oc3ncn4nc(-c5ccccc5O)nc4c3c2-c2ccc(OC)cc2)cc1 | · | · | i | · | i | ·
CCNC(=O)N(CC)C[C@H]1N[C@@](C)(C(=O)OC)[C@H]2C(=O)N(Cc3ccccc3)C(=O)[C@@H]12 | 0.23µM* | -15 | i | -5% | i | 5%
CCN(CC)c1ccc(C(=O)Nc2cccc(F)c2)cc1 | 13µM* | -9 | i | ? | i | -7%
O=S(=O)([N-]c1nc2ccccc2nc1-n1cc[n+](Cc2ccccc2)c1)c1ccc(Br)cc1 | 18µM* | 5 | i | 18µM* | i | i
O=C(CCl)N(c1ccccc1)c1ccccc1 | 22% | -21 | ? | ? | ? | -1%
COc1ccc(CNC(=O)c2cc(C)nc3c2c(C)nn3-c2cccc(Cl)c2C)cc1 | · | · | i | · | i | ·
O=c1nccc(N/N=C/c2ccccc2O)[nH]1 | ? | -12 | 6.5µM* | 8% | i | 61%
SMILES | SW480 rerep | Giardia killer | KB-3-1 cytotox | MCF10A rereplic | KB-V1 MDR tox | ASM inhibitor
Cc1c(Cl)ccc2sc(N3CCN(C(=O)CCS(=O)(=O)c4ccc(F)cc4)CC3)nc12 | · | · | ? | · | i | ·
CCC(C)c1ccccc1N1CC(C(=O)NCCC2=CCCCC2)CC1=O (centres undefined) | 2% | -11 | i | -5% | 23µM* | 0%
O=[N+]([O-])c1ccc(COc2cccc(CNc3ccc(F)cc3)c2)cc1 | -2% | 12 | i | 18% | 21µM* | -7%
CCOc1ccc(NCc2nnc(SCc3ccccc3Cl)n2-c2ccccc2)cc1 | 20% | -3 | i | ? | 21µM* | -6%
O=C(NCC1CCCC(CNC(=O)N2CCc3ccccc32)C1)N1CCc2ccccc21 (centres undefined) | ? | -16 | i | 23% | 5.2µM* | -3%
CCOc1ccc(-c2cn3c(n2)sc2cc(C(=O)N4CCCC(C)C4)ccc23)cc1 (centres undefined) | · | · | i | · | i | ·
COc1ccc(Cn2ccc3nc(C)c(C(=O)NCc4ccc(C)cc4)cc3c2=O)cc1 | · | · | 5.2µM* | · | i | ·
COC(=O)c1ccccc1NC(=O)COC(=O)c1ccc(C)c(NC(=O)c2ccco2)c1 | ? | 16 | i | 25% | 3.7µM* | -5%
CC(C)Oc1ccc(C(=O)CCN2CCOCC2)cc1 | ? | 28 | i | ? | ? | 3%
Fc1cccc2sc(Nc3nc4cc5c(cc4s3)OCO5)nc12 | -10% | -10 | i | 10µM* | i | 435%
COc1ccccc1CCNC(=O)C(=O)NCC1CCCN1S(=O)(=O)c1ccccc1 (centres undefined) | ? | 14 | i | ? | 21µM* | 2%
Cc1cc(C)n(-c2ccc(C(=O)Nc3sccc3C(N)=O)cc2)n1 | -5% | -4 | ? | ? | 29µM* | -3%
O=C(CCCc1ccccc1)N1CCN(c2ccc([N+](=O)[O-])cc2)CC1 | -12% | -2 | i | 3% | 16µM* | -15%
CCOc1cc(C(=O)N(Cc2nc(-c3ccc(C)cc3)no2)C(C)C)cc(OCC)c1OCC | · | · | i | · | i | ·
O=C(N/N=C/c1ccc(Sc2nc3ccccc3[nH]2)o1)c1ccncc1 | -6% | -20 | i | 10% | i | 0%
